Data: PubChem BioAssay (NCI)
Compounds without any hit were thinned out: in the full panel of roughly 83,000, 20% have a hit.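 Activity criterion: percent growth below 10, measured after cells in 96-well plates were exposed to a single compound concentration for 48 hours.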 A number with no mark means an inactive call. Activity calls are given as the source filed them.

Columns and labels:
Experiment in all cases: NCI-60 one-dose screen, 48 h (100 = growth as untreated, 0 = no growth, -100 = all killed)
NCI-H23 lung = conditions: 10 µM unless noted
NCI-H226 lung = conditions: 10 µM unless noted
NCI-H322M lung = conditions: 10 µM unless noted
HOP-62 NSCLC = conditions: 10 µM unless noted
NCI-H460 lung = conditions: 10 µM unless noted
HOP-92 NSCLC = conditions: 10 µM unless noted
NCI-H522 lung = conditions: 10 µM unless noted
A549/ATCC NSCLC = conditions: 10 µM unless noted
786-0 renal = conditions: 10 µM unless noted
COLO 205 colon = conditions: 10 µM unless noted
DU-145 prostate = conditions: 10 µM unless noted
K-562 leukemia = conditions: 10 µM unless noted
MALME-3M melanoma = conditions: 10 µM unless noted
MDA-MB-231 breast = conditions: 10 µM unless noted
RXF 393 renal = conditions: 10 µM unless noted
SF-268 CNS = conditions: 10 µM unless noted
SF-295 CNS = conditions: 10 µM unless noted
SF-539 CNS = conditions: 10 µM unless noted
UACC-257 melanoma = conditions: 10 µM
M14 melanoma = conditions: 10 µM unless noted

| SMILES | growth (NCI-H23 lung) | growth (NCI-H226 lung) | growth (NCI-H322M lung) | growth (HOP-62 NSCLC) | growth (NCI-H460 lung) | growth (HOP-92 NSCLC) | growth (NCI-H522 lung) | growth (A549/ATCC NSCLC) | growth (786-0 renal) | growth (COLO 205 colon) | growth (DU-145 prostate) | growth (K-562 leukemia) | growth (MALME-3M melanoma) | growth (MDA-MB-231 breast) | growth (RXF 393 renal) | growth (SF-268 CNS) | growth (SF-295 CNS) | growth (SF-539 CNS) | growth (UACC-257 melanoma) | growth (M14 melanoma) |
| --- | --- | --- | --- | --- | --- | --- | --- | --- | --- | --- | --- | --- | --- | --- | --- | --- | --- | --- | --- | --- |
| CCNC(=NCCCN(C)C)N/C(N)=N/c1nc2ccccc2s1 | 98.7% | 92.7% | 91.5% | 82.4% | 104% | 58.1% | 99.2% | 89.8% | 84.6% | 78.7% | 99.5% | 65.9% | 97% | 73.6% | 65.4% | 94.8% | 92.4% | 82.9% | 104% | 97% |
| O=C(NNc1nc2cc(F)c(F)cc2n2cccc12)c1cccnn1 | 25.9% | 4.29% (active) | 26.2% | 20.2% | 8.06% (active) | 75.4% | -8.32% (active) | 14.1% | 19.2% | 9.86% (active) | 24.3% | 13.3% | 17.8% | 32.4% | 40.1% | 14% | 8.56% (active) | 0.368% (active) | 5.44% (active) | 11.2% |
| CCc1ccc(NC(=O)N[C@@H](Cc2cccc(F)c2)C(=O)N[C@@H]2C(=O)N3CCC[C@H]3C(=O)N3CCCC[C@H]3C(=O)N[C@@H](C)C(=O)N3C[C@H](C)C[C@H]3C(=O)O[C@H]2C)c(F)c1 | 31.7% | -2.16% (active) | 46% | 43% | 15.4% | -0.342% (active) | 26.8% | 33.3% | 37.1% | -26.4% (active) | 25.2% | 17.5% | 41.4% | 26.8% | -10.1% (active) | 34.9% | 4.24% (active) | 29.8% | 22.2% | 22% |
| C#C[C@]1(O)CC[C@H]2[C@@H]3CC=C4c5sc(C6CC6)nc5CC[C@]4(C)[C@H]3CC[C@@]21C | 86.4% | 94.6% | 84.1% | 100% | 82.2% | 120% | 81.6% | 72.5% | 51.2% | 119% | 92.3% | 35.3% | 107% | 91.3% | 5.22% (active) | 86.5% | 43.7% | 66.4% | 78.9% | 77.9% |
| Cc1ccc(/C=C/CC(=O)Nc2ccc(C(=O)Nc3ccc(F)cc3N)nc2)cn1 | 45.7% | 50.3% | 52.7% | 51.1% | 45.6% | -3.93% (active) | 2.35% (active) | 43.8% | 51.4% | 25% | 34.9% | 20.4% | 23.9% | 54.7% | 37.2% | 45.2% | 49.1% | 40.8% | 32.9% | 35.5% |
| C#C[C@]1(O)CC[C@H]2[C@@H]3CC=C4c5sc(Nc6cc(OC)ccc6OC)nc5CC[C@]4(C)[C@H]3CC[C@@]21C | 33.9% | 60.4% | 62.2% | 41.2% | 26.6% | 51.4% | 63.8% | 38% | -2.79% (active) | 18.5% | 43.8% | 6.54% (active) | 14.4% | 35.9% | -57.4% (active) | 30.8% | -67% (active) | -19.4% (active) | 0.933% (active) | -1.11% (active) |
| N/C(=N\OC(=O)CSc1nc2ccccc2s1)c1ccc2ccccc2c1 | 95.3% | 99.6% | 101% | 92% | 108% | 95.9% | 91.2% | 102% | 103% | 107% | 103% | 102% | 105% | 89.5% | 119% | 98.2% | 103% | 95.2% | 105% | 98.6% |
| COc1ccc(NS(=O)(=O)c2ccc(-c3cnc(C4CC4)o3)cc2)cc1Cl | 37.3% | 35.5% | 52.2% | 30.2% | 18.3% | 55.4% | 33.2% | 46.1% | 46.7% | 12.4% | 24.1% | 10.1% | 50% | 41.9% | 0.101% (active) | 66.1% | 10.6% | 13.3% | 66.9% | 21.1% |
